Rows were chosen to be rich in hits. Some 0.98% of all compounds tested hit in one or more screens of this group.
C-LANA FP: inhibitors of KSHV C-LANA binding to DNA, primary screen, biochemical, fluorescence polarization, FAM-LBS DNA, MBP-C-LANA, single point; Kaposi's sarcoma herpesvirus LANA C-terminal domain (residues 932-1162) DNA binding; inhibition, % at 9 µM; 340,000 compounds, 0.078% hits; AID 504423, 2011;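 active = highest replicate inhibition at or above 60% at 9 µM, even if other replicates fall short; inactive = all replicates below 60% inhibition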;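 note: 0% = neutral control wells and 100% = 4 µM acridine orange control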
RTF Ca sens inh: cardiac RTF calcium sensitivity inhibitors, primary screen, biochemical, IANBD-TnC fluorescence, EC70 calcium; Troponin I, cardiac muscle (Homo sapiens) + Troponin T, cardiac muscle (Homo sapiens) + …; IANBD-labeled cardiac RTF, Ca2+ fluorescence; inhibition, % at 7.15 µM; 340,000 compounds, 0.12% hits; AID 493244, 2011;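 active = inhibition above the mean inhibition of all tested compounds plus 3 SD, cut at about 17% in these data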;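 note: assay run at fixed EC70 calcium of 1.6 mM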
RTF Ca sens act: cardiac RTF calcium sensitivity activators, primary screen, biochemical, IANBD-TnC fluorescence, EC20 calcium. 340,000 compounds, 0.24% hits. Troponin I, cardiac muscle (Homo sapiens) + Troponin T, cardiac muscle (Homo sapiens) + …. activation, % at 7.2 µM. IANBD-labeled TnC RTF fluorescence at EC20 calcium; 0% EC20 calcium, 100% full calcium;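 active = activation above the mean over all tested compounds plus 3 SD, cut at about 30% in these data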;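 note: rise in fluorescence read as greater calcium sensitivity of cardiac thin filaments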
Keap1 Nrf2 FP: Keap1-Nrf2 protein-protein interaction inhibitors, primary screen, biochemical, fluorescence polarization, single point | Kelch-like ECH-associated protein 1 (Homo sapiens), Q14145 | inhibition, % at 9.4 µM | 340,000 compounds, 0.15% hits | AID 504523, 2011 | Keap1 Kelch-Nrf2 peptide fluorescence polarization, 1536-well; in the data active = inhibition above about 12%;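 note: human Keap1 Kelch domain with fluorescein labeled Nrf2 9mer peptide probe; 0% = neutral control wells and 100% = peptide positive control; higher means more block of Keap1 binding to Nrf2 peptide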
LANA-H2A inh: blockers of LANA interaction with H2A/H2B – biochemical, FP readout, HTS, primary screen. 320,000 compounds, 0.6% hits. inhibition, % (no concentration beside the values). cell-free LANA-H2A/H2B peptide, fluorescence polarization. Protein LANA1 (Human herpesvirus 8 type P (isolate GK18)), Q9QR71; in the data active = inhibition mostly above about 10%, no sharp cut-off; inactive = mostly below about 6.7%
Target sequence (Q9QR71 whole entry, looked up): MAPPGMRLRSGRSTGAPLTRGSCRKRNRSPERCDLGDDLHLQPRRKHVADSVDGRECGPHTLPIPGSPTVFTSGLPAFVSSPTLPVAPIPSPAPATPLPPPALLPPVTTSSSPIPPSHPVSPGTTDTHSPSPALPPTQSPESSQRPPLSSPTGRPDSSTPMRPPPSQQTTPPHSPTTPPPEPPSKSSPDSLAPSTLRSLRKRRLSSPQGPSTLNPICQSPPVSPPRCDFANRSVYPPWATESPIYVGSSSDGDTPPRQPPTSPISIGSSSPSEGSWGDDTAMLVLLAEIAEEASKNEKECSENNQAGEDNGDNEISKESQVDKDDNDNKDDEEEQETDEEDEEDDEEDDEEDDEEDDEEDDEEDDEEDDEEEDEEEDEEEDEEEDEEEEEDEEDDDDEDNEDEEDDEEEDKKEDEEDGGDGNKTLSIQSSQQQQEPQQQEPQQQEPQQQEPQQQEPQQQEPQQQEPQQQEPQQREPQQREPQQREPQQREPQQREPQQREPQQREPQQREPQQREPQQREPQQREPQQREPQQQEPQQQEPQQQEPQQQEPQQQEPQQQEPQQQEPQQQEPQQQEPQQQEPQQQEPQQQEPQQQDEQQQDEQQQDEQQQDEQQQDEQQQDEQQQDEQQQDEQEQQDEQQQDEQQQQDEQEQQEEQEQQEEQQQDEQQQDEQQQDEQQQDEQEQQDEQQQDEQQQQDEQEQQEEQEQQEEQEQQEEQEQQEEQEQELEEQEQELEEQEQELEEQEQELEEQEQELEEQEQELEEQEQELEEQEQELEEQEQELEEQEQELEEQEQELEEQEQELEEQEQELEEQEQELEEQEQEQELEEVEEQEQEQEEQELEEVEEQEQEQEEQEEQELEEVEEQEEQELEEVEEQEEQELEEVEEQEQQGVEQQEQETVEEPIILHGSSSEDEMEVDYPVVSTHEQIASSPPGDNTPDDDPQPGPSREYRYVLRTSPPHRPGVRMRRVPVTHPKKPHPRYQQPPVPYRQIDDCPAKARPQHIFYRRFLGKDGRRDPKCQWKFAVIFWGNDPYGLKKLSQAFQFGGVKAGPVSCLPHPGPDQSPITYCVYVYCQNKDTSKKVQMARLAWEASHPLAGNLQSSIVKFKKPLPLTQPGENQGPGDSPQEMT
Starred values were filed as active, the others as inactive; . = not tested or not shown; + = active, no number.

SMILES | C-LANA FP | RTF Ca sens inh | RTF Ca sens act | Keap1 Nrf2 FP | LANA-H2A inh
Cn1c(Oc2ccccc2)c(C=O)c2ccccc21 | 1 | 1 | -3 | -2 | 0
CC(=NNC(=O)c1ccncc1)c1ccc2ccccc2c1O | -20 | -66 | 48* | -24 | .
O=C(NC(=S)Nc1cccc2ncccc12)c1ccco1 | -1 | -8 | -2 | -5 | 3
c1ccc(Nc2ccc3c4c(cccc24)CC3)cc1 | -1 | -94 | 52* | -2 | -1
O=C(C[C@@H]1C/C=C\C[C@@H](NC(=O)OCC2c3ccccc3-c3ccccc32)C(=O)OCCNC1=O)N[C@@H](CO)Cc1ccccc1 | 4 | -8 | -10 | 3 | +
O=C1c2ccccc2C(=O)c2c1cccc2N1CCCC1 | 0 | 7 | 2 | -3 | 0
CCCn1nnnc1SCC(=O)NCc1cccs1 | 0 | -2 | 3 | -1 | 98*
O=C(CCCNC(=O)c1ccc(Cl)cc1)Nc1ccc(F)c(S(=O)(=O)N2CCOCC2)c1 | -2 | -7 | 2 | -3 | -4
CCC(NC(=O)C1C2C=CC(C2)C1C(=O)O)c1ccc(C)cc1 (stereo not given) | 0 | 1 | 1 | -3 | 104*
O=C(O)c1ccc2c(c1)C1C=CCC1C(c1ccncc1)N2 (stereo not given) | 3 | -4 | 0 | -6 | -4
CCOP(=O)(Nc1cccc2oc(=O)c3ccccc3c12)OCC | -2 | -1 | -1 | 3 | .
Cc1ccc(C)c(C(=O)COC(=O)c2ccc(C)c(S(=O)(=O)N3CCOCC3)c2)c1 | 0 | -7 | -2 | 3 | 14*
CCOC(=O)c1c(C)oc2c1C(=O)c1ccccc1C2=O | 0 | 8 | -9 | 3 | 2
N#CC1(C#N)C(c2ccccc2)OC23CCCCC2C1(C#N)C(=N)O3 (stereo not given) | 44 | -24 | 30* | 21* | 8
O=C(NCCCO)Nc1ccc2nc(-c3ccco3)c(-c3ccco3)nc2c1 | . | . | . | . | -4
COC(=O)c1ccc(COC(=O)c2cc3ccccc3oc2=O)cc1 | 0 | 3 | -6 | -3 | 2
CC(C)CCN1CCN(Cc2ccc(N3CCNC3=O)cc2)CC1CCO (stereo not given) | 0 | -7 | -1 | 0 | -3
O=C(Nc1ccccc1C(=O)O)c1cccc(S(=O)(=O)Nc2ccc(Br)cc2)c1 | 1 | -4 | -4 | -3 | 19*
CCCN1C(=O)/C(=C/c2c(NCCCOC(C)C)nc3c(C)cccn3c2=O)SC1=S | 3 | -21 | 12 | -5 | -7
Nc1nc(SCC(=O)Nc2cccc(S(=O)(=O)N3CCCCCC3)c2)n[nH]1 | 0 | -8 | 4 | -3 | 171*
O=C(COC(=O)Cc1c[nH]c2ccccc12)Nc1cccc2ccccc12 | 0 | 3 | -3 | -1 | 14*
CC(Sc1nnc(CN2CCCC2)n1Cc1ccccc1)C(=O)Nc1ccc(F)cc1Cl (stereo not given) | -1 | 4 | 0 | 0 | .
CCOC(=O)c1c(CSc2ccccc2)n(C)c2ccc(O)c(CN3CCOCC3)c12 | -1 | -8 | 1 | -3 | 18*
CSCCC(NS(=O)(=O)c1ccc2ccccc2c1)C(=O)O (stereo not given) | -2 | 2 | -2 | 0 | 28*
CC(C)C12CN3CC(C(C)C)(CN(C1)C3c1ccccc1)C2O (stereo not given) | 2 | -6 | -1 | -3 | 8.5*
